Laboratory results reported in PubChem BioAssay.
Numbered stars: 1 amine (or outer) side, 2 acyl side, 3 side chain; on linkers, the order of the positions; unused ones are H or OH. Bridge positions count the residues as written; N and C are the ends. Square brackets hold non-standard residues; d marks the D form. Side chains are listed from the residue outwards. Peptide text beside a SMILES is read from it. * marks the point of attachment. ξ: configuration not given here. ΔAla(E,3-NHCONH2) = NC(=O)N/C=C(/N)C(=O)O; X1 = NC1=NCCC(C(N[*:1])C(=O)[*:2])N1; Heptanoyl(6-Me) = CC(C)CCCCC(=O)*; X2 = CCC(C)C(N)C1=NC(C(=O)*)CS1; ξβ3hOrn = NCCCC(N)CC(=O)*; Orn = NCCC[CH](N)C(=O)O; Dab = NCC[CH](N)C(=O)O; Dap = NC[CH](N)C(=O)O

experiment: viability loss with induced miR-34 in A549 – imaging, A549 dox-inducible miR-34, nuclei and caspase counts, primary screen (AID 1347080); conditions: A549 miR-34 inducible, Hoechst nuclei count, 48 h; measured here: total cells without miR-34 induction; also: test concentration not given here

Row | SMILES | cell count
1 | CCCCC(=O)O[C@]1(C(=O)CO)CCC2C3CCC4=CC(=O)CC[C@]4(C)C3[C@@H](O)C[C@@]21C (stereo not given in full) | 9140
2 | CCCCC/C=C/CCC(=O)N[C@H]1[C@H](Oc2c3cc4cc2Oc2ccc(cc2Cl)[C@@H](O[C@@H]2O[C@H](CO)[C@@H](O)[C@H](O)[C@H]2NC(C)=O)[C@@H]2NC(=O)[C@H](NC(=O)[C@@H]4NC(=O)[C@H]4NC(=O)C(Cc5ccc(c(Cl)c5)O3)NC(=O)[C@H](N)c3ccc(O)c(c3)Oc3cc(O)cc4c3)c3ccc(O)c(c3)-c3c(OC4O[C@H](CO)[C@@H](O)[C@H](O)[C@@H]4O)cc(O)cc3[C@@H](C(=O)O)NC2=O)O[C@H](CO)[C@@H](O)[C@@H]1O (stereo not given in full) | 13200
3 | CC(C)(C)NCC(O)COc1cccc2c1CCCC2=O (stereo not given) | 13600
4 | CC(C)CCCC(C)[C@H]1CCC2C3CC=C4C[C@@H](O)CC[C@]4(C)C3CC[C@@]21C (stereo not given in full) | 12900
5 | CCC(=O)OCC(=O)[C@@]1(OC(=O)CC)[C@@H](C)CC2C3CCC4=CC(=O)C=C[C@]4(C)C3(F)[C@@H](O)C[C@@]21C (stereo not given in full) | 8480
6 | CC(=O)Nc1ccc(S(=O)(=O)Nc2onc(C)c2C)cc1 | 13200
7 | CO/N=C(\C(=O)NC1C(=O)N2C(C(=O)OCOC(=O)C(C)(C)C)=C(/C=C\c3scnc3C)CSC12)c1csc(N)n1 (stereo not given) | 12800
8 | CC1C/C=C/C=C/C=C/C=C/C(O[C@@H]2O[C@H](C)[C@@H](O)[C@H](N)[C@@H]2O)CC2OC(O)(CC(O)CC3OC3/C=C/C(=O)O1)CC(O)C2C(=O)O (stereo not given in full) | 13800
9 | C[C@]12CCC(=O)C=C1C=CC1C2CC[C@@]2(C)C1CC[C@@]21CCC(=O)O1 (stereo not given in full) | 12500
10 | CC(C)c1c(C(=O)c2ccccc2)c(-c2ccccc2)c(-c2ccc(F)cc2)n1CC[C@@H](O)C[C@@H](O)CC(=O)O | 10500
11 | CC(CCC(=O)O)[C@H]1CCC2C3C(=O)C[C@@H]4CC(=O)CC[C@]4(C)C3CC(=O)[C@@]21C (stereo not given in full) | 12900
12 | CC(=O)Nc1cc2ccccc2oc1=O | 9040
13 | CCCCCCCCCCC[C@@H](C[C@H]1OC(=O)[C@H]1CCCCCC)OC(=O)[C@@H](CC(C)C)NC=O | 13000
14 | CC(=O)OCC(=O)[C@@]12OC(C)(C)O[C@@H]1CC1C3C[C@H](F)C4=CC(=O)C=C[C@]4(C)[C@@]3(F)[C@@H](O)C[C@@]12C (stereo not given in full) | 7790
15 | CC[C@@H]1OC(=O)C[C@@H](O)[C@H](C)[C@@H](O[C@@H]2O[C@H](C)[C@@H](O)[C@H](N(C)C)[C@H]2O)[C@@H](CCN2C[C@H](C)C[C@H](C)C2)C[C@@H](C)C(=O)/C=C/C(C)=C\[C@@H]1CO[C@@H]1O[C@H](C)[C@@H](O)[C@@H](OC)[C@H]1OC | 13600
16 | O=C(OC[C@H]1O[C@H](OC(=O)c2cc(O)c(O)c(OC(=O)c3cc(O)c(O)c(O)c3)c2)[C@H](OC(=O)c2cc(O)c(O)c(OC(=O)c3cc(O)c(O)c(O)c3)c2)[C@@H](OC(=O)c2cc(O)c(O)c(OC(=O)c3cc(O)c(O)c(O)c3)c2)[C@@H]1OC(=O)c1cc(O)c(O)c(OC(=O)c2cc(O)c(O)c(O)c2)c1)c1cc(O)c(O)c(OC(=O)c2cc(O)c(O)c(O)c2)c1 | 7070
17 | CC(C)C1CCC(C(=O)N[C@@H](Cc2ccccc2)C(=O)O)CC1 (stereo not given in full) | 12800
18 | CCC(C)C(=O)O[C@H]1C[C@H](O)C=C2C=C[C@H](C)[C@H](CC[C@@H](O)C[C@@H](O)CC(=O)O)C21 (stereo not given in full) | 13500
19 | CCC(C)C1NC(=O)C(CCN)NC(=O)C(NC(=O)C(CCN)NC(=O)C(NC(=O)C(CCN)NC(=O)CCCCC(C)C)C(C)O)CCNC(=O)C(C(C)O)NC(=O)C(CCN)NC(=O)C(CCN)NC(=O)C(C(C)CC)NC1=O (stereo not given) ({Heptanoyl(6-Me)}-[Dab]T[Dab][Dab][Dab]II[Dab][Dab]T; lactam 4-C; configuration not given here) | 13800
20 | CC1=C(C(=O)O)N2C(=O)[C@@H](NC(=O)[C@H](N)C3=CCC=CC3)C2SC1 (stereo not given in full) | 12400

Row | SMILES | cell count
21 | OC[C@@H](O)C(O[C@@H]1O[C@H](CO)[C@H](O)[C@H](O)[C@H]1O)[C@H](O)[C@@H](O)CO (stereo not given in full) | 13000
22 | NCCCC(N)CC(=O)NCC1NC(=O)C(CO)NC(=O)C(N)CNC(=O)C(C2CCN=C(N)N2)NC(=O)/C(=C\NC(N)=O)NC1=O (stereo not drawn) (H-[Dap]S[Dap](ξβ3hOrn)[ΔAla(E,3-NHCONH2)][X1]; lactam 1-C; configuration not given here) | 13200
23 | COCC1=C(C(=O)OC(C)OC(=O)OC(C)C)N2C(=O)[C@@H](NC(=O)/C(=N/OC)c3csc(N)n3)[C@H]2SC1 (stereo not given in full) | 13100
24 | C#C[C@]1(OC(C)=O)CCC2C3CCC4=C/C(=N/O)CCC4C3CC[C@@]21CC (stereo not given in full) | 12700
25 | CCC(C)C(N)C1=NC(C(=O)NC(CC(C)C)C(=O)NC(CCC(=O)O)C(=O)NC(C(=O)NCCCCC2NC(=O)C(CC(N)=O)NC(=O)C(CC(=O)O)NC(=O)C(Cc3cnc[nH]3)NC(=O)C(Cc3ccccc3)NC(=O)C(C(C)CC)NC(=O)C(CCCN)NC2=O)C(C)CC)CS1 (stereo not drawn) (cyclo(DNK([Ile-Glu-Leu-X2])[Orn]IFH); configuration not given here) | 12300
26 | C[N+](C)(C)CCOP(=O)([O-])OP(=O)(O)OC[C@H]1OC(n2ccc(N)nc2=O)[C@H](O)[C@@H]1O (stereo not given in full) | 14000
27 | CCN[C@@H]1C[C@H](N)[C@@H](O[C@H]2OC(CN)=CC[C@H]2N)[C@H](O)[C@H]1OC1OC[C@](C)(O)[C@H](NC)[C@H]1O (stereo not given in full) | 11200
28 | C[C@]12C=CC(=O)C=C1CCC1C2[C@@H](O)C[C@@]2(C)C1CC[C@]2(O)C(=O)COC(=O)CCC(=O)O (stereo not given in full) | 9580
29 | O=C(N[C@@H](CO)[C@H](O)c1ccc([N+](=O)[O-])cc1)C(Cl)Cl | 11600
30 | N[C@H](Cc1cc(I)c(Oc2ccc(O)c(I)c2)c(I)c1)C(=O)O | 12400
31 | NC(Cc1c[nH]c2ccccc12)C(=O)O (stereo not given) | 12700
32 | O=C(O)C1=C(CSc2nnnn2CS(=O)(=O)O)CS[C@@H]2C(NC(=O)[C@H](O)c3ccccc3)C(=O)N12 (stereo not given in full) | 12900
33 | O=C1O[C@H](C(O)CO)C(O)=C1O (stereo not given in full) | 13100
34 | CC1=C(C(=O)O)N2C(=O)[C@@H](NC(=O)C(N)c3ccc(O)cc3)[C@H]2SC1 (stereo not given in full) | 12700
35 | C=C1CC[C@H](O)C/C1=C/C=C1\CCCC2(C)C1CCC2C(C)CCCC(C)C (stereo not given in full) | 12900
36 | CC(=O)c1cc2ccccc2oc1=O | 9810
37 | CCc1cc(Cl)c(OC)c(C(=O)NCC2CCCN2CC)c1O (stereo not given) | 8550
38 | OC[C@H]1OC([S-])[C@H](O)[C@@H](O)[C@@H]1O.[Au+] (stereo not given in full) | 10700
39 | CC(C)(O/N=C(\C(=O)N[C@@H]1C(=O)N2C(C(=O)[O-])=C(C[n+]3ccccc3)CSC12)c1csc(N)n1)C(=O)O (stereo not given in full) | 13200
40 | C[C@H]1O[C@@H](O[C@H]2[C@@H](O)C[C@H](O[C@H]3[C@@H](O)C[C@H](O[C@H]4CC[C@]5(C)C6CC[C@]7(C)[C@@H](C8=CC(=O)OC8)CC[C@]7(O)C6CC[C@@H]5C4)O[C@@H]3C)O[C@@H]2C)C[C@H](O)[C@@H]1O (stereo not given in full) | 450
